# Screens as filed in PubChem.
# The list is not random: actives were taken first. Their share in the collection is about 6.2%.
# HCMV antiviral: inhibitors of human cytomegalovirus; activity change, negative = inhibition, % at 57.5 µM; HFF cells, HCMV-luciferase reporter, 72 h; stronger effect = lower value; 410,000 tested, 4.5% active; in the data active means activity change below about -60%; inconclusive means no clear call, values can overlap the other calls; inactive means above about -39%
#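 After 16 h attachment at 37C, HFF cells received test compound and HCMV-luciferase (1 PFU/cell); reporter luminescence read 72 h later, data normalized against buffer-only and known inhibitor Salinomycin.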
# MARV entry inh: blocks Marburg virus binding to or entry into cells; Marburg virus pseudotyped entry inhibition, cell reporter; Potency, µM (series often up to 37.8 µM), without a hit: at the highest dose activity change, negative = inhibition, most hits filed as inhibitors; 300,000 tested, 1.8% active; AID 540276; calls by dose curve; tested in HEK293 cells; further: potency means the concentration at half of the fitted maximal effect
# Lassa entry inh: Lassa virus entry inhibition; Lassa virus pseudotype entry inhibition, cell reporter; Potency, µM (doses to about 37.9 µM), for inactives: at the top dose activity change, negative = inhibition, actives largely listed as inhibitors; 300,000 tested, 1.2% active; calls by dose curve; tested in HEK293 cells; further: potency means the concentration at half of the fitted maximal effect; nearly all actives have a fitted effect of over 50% in size
# FMDV antiviral: antivirals against foot and mouth disease virus; 410,000 tested, 1.2% active; Potency, µM (doses to about 57.9 µM), inactives show at the top dose activity change, negative = inhibition, actives largely listed as inhibitors; AID 1159524; FMDV antiviral cell-based qHTS; calls by dose curve; tested in HEK293T cells; further: read-out not given here; potency means the concentration at half of the fitted maximal effect; nearly all actives have a fitted effect of over 45% in size
# The depositor's hits bear a star; ? = inconclusive; · = no result given; + = active, no number; [ ] = another dose, or the depositor's remark. On the % scale 0 is the no-effect control and ±100 the full control effect.
SMILES,HCMV antiviral,MARV entry inh,Lassa entry inh,FMDV antiviral
CC[n+]1ccccc1/C=C/c1ccc(N(C)C)cc1,-86*,·,·,?
O=C(NC1CCCCC1)c1ccc(-c2cccc([N+](=O)[O-])c2)o1,-69*,·,·,53%
CN(C)CCCNC(=S)NCC(c1ccc(Cl)cc1Cl)c1c[nH]c2ccccc12 (stereo not drawn),?,?,10µM*,-23%
CCN(CC)c1ccc(/C=N/NC(=S)NCc2ccccc2)cc1,-5,?,?,-17%
c1ccc(Cc2nnc(N3CCCCC3)c3ccccc23)cc1,-5,-1%[46.1 µM],3%,-12%
COc1ccc(CCC(=O)Nc2ccc(Br)cn2)cc1,4,-11%,-23%[14.3 µM],12%
OCC1OC(n2cnc3c(NCc4ccco4)ncnc32)C(O)C1O (stereo not drawn),-81*,?,4.5µM*,-16%
CCOC(=O)C1CCCN(S(=O)(=O)c2ccc(S(=O)(=O)N(CC)CC)cc2)C1 (stereo not drawn),-70*,·,·,?
CC(=O)Nc1sc2c(c1-c1nc3ccccc3s1)CN(C(C)C)CC2,-97*,·,·,-27%
Cc1sc(NC(=O)C2CCCCC2)c(C#N)c1-c1ccccc1,-3,-25%,-26%,52%
Cc1ccc(C(=O)N/C(=C\c2ccc(Cl)cc2)C(=O)NC2CCCCC2)cc1,-98*,·,-9%[46.1 µM],3%
Cc1cccc(C)c1NC(=O)c1cc(S(=O)(=O)N2CCc3ccccc32)cn1C,25,·,·,-5%
CCCCCCCCOC(=O)C1=C(C)Nc2nnnn2C1c1cccs1 (stereo not drawn),18,?,?,?
CC(=O)Nc1ccccc1NC(=O)c1ccc(C)cc1C,-63*,?,-4%,-2%
COc1ccc(N=C2NN=C(c3c(C)[nH]c4ccccc34)CS2)cc1,?,11µM*,?,-16%
COCCCNCCCCOc1ccc(Br)cc1C,-5,13µM*,?,-22%
FC(F)(F)c1cc(-c2ccccc2)nc(N2CCCCCC2)n1,-21,18%,-9%,2%
CCOC(=O)c1ccc(NC(=O)CNC(=O)c2ccccc2)cc1,25,7%,?,22%
O=C(NCCN1CCOCC1)c1cccnc1SCc1ccccc1Cl,3,?,2%[46.1 µM],-10%
Nc1cc(=O)[nH]c(=O)n1CCCc1ccccc1,-73*,-2%[46.1 µM],-6%[46.1 µM],-1%
O=C(COC(=O)c1ccc(Cl)cc1O)Nc1cccnc1Cl,69,?,26%,28%
Cc1ccc(C(=O)NCCc2c[nH]c3ccccc23)c(C)c1,174,?,11µM*,-18%
CN(C)S(=O)(=O)c1ccc(Cl)c(NC(=O)C2CCN(S(=O)(=O)c3cccs3)CC2)c1,-66*,·,·,?
FC(F)(F)c1cccc(CNC(=S)Nc2ccccc2)c1,-72*,-17%[46.1 µM],0%,18%
C=CCOc1ccc(C2=NOC(C(=O)Nc3ccc4c(c3)OCCO4)C2)cc1OC (stereo not drawn),18,?,-19%,-26%
SMILES,HCMV antiviral,MARV entry inh,Lassa entry inh,FMDV antiviral
COc1ccc(-c2cc(=O)oc3cc(O)ccc23)cc1,-96*,-30%[46.1 µM],?,-15%
N#Cc1nc(-c2ccco2)oc1N1CCN(c2ccccc2)CC1,-65*,-18%,?,?
COc1ccc(-n2cnnc2SCC(=O)Nc2ccccc2F)cc1,-36,·,·,-16%
O=C(CNC(=O)c1ccccc1F)NCCOc1cccc(Cl)c1Cl,-9,3%,-1%,9%
Cn1ncc(C(=O)N2CCN(c3ccccc3F)CC2)c1C1CCN(C(=O)OC(C)(C)C)CC1,?,·,?,-5%
CCN(CC)S(=O)(=O)c1cccc(C(=O)NCCc2ccccc2)c1,5,?,-8%,16%
Cc1c(C(C)C)c(=O)n(-c2ccc(S(=O)(=O)N3CCOCC3)cc2)n1C,-23,17%[46.1 µM],11%,-20%
COc1cc([N+](=O)[O-])ccc1NC(=O)CC1SC(=Nc2ccc(F)cc2)N(CCC2=CCCCC2)C1=O (stereo not drawn),-99*,?,3.2µM*,?
Nc1nc(-c2ccc([N+](=O)[O-])cc2)cs1,-79*,?,7%,30%
CC(C)C(NC(=O)C(C(C)C)N(C)C)C(=O)N(C)C(C(=O)N1CCCC1C(=O)N1CCCC1C(=O)NCc1ccccc1)C(C)C (stereo not drawn),-86*,?,?,-13%
Cc1nc(-c2ccccc2)cc(N2CCCC2)n1,5,-10%,5%,8%
O=c1cc(CSc2n[nH]c(-c3ccncc3)n2)nc2sccn12,?,11%[46.1 µM],11%[46.1 µM],-5%
O=C(c1cc(-c2ccncc2)nc2ccccc12)N1CCN(Cc2ccccc2)CC1,-25,7.9µM*,?,-28%
C/C(=N\NC(=O)c1n[nH]c2c1CCC2)c1cccs1,-91*,-4%[46.1 µM],-22%,41%
CCCOc1cccc(C(=O)NC(=S)Nc2ccccc2)c1,-28,6%,-3%,31%
CCN1C(=O)C(CC(=O)Nc2ccc(Br)cc2)N(CCCc2ccccc2)C1=S (stereo not drawn),?,?,13µM*,?
O=C(Nc1cccc(C(F)(F)F)c1)c1cccn(Cc2ccc3c(c2)OC(F)(F)O3)c1=O,-16,?,7%,-24%
COc1ccc(CN2CCC(C(=O)Nc3ccc(Oc4cccnc4)cc3)CC2)cc1,-75*,?,?,?
Cc1c(C(=O)N2CCN(c3ccc(F)cc3)CC2)sc2ncnc(N3CCN(c4ccccn4)CC3)c12,-81*,?,?,?
Cc1cccc(CSc2cccc3cccnc23)c1,-108*,?,1%,-18%
COc1ccc(OC)c(N(C)S(=O)(=O)c2ccc3c(c2)N(C(C)=O)CCO3)c1,-18,·,·,4%
NC(=O)NC(=O)COC(=O)/C=C/c1cccc(Br)c1,46,·,·,-8%
O=C(NCCN1CCOCC1)c1ccc(Cl)nc1Cl,10,·,·,20%
CCc1ccc(-c2cn3c(n2)SCC3)cc1,83,?,-15%[46.1 µM],-22%
CCCC(=O)NC(c1ccc(OC)cc1)c1ccc2cccnc2c1O (stereo not drawn),-99*,?,?,-12%
SMILES,HCMV antiviral,MARV entry inh,Lassa entry inh,FMDV antiviral
CCCC(=O)NNc1c2ccccc2nc2ccccc12,-9,23%,0%,-15%
Cc1ccc(NC(=O)c2cnn(-c3ccccc3)c2C)cc1,39,·,·,-22%
CCOc1ccc(CCNC(=O)CCC(=O)N2CCSc3ccccc32)cc1OCC,16,·,·,-24%
COc1ccc2c(C(=O)CCl)c[nH]c2c1,-101*,·,·,35µM*
Cc1ccsc1C(=O)C1CCCN(Cc2cnc(N)nc2)C1 (stereo not drawn),15,?,12%[46.1 µM],-20%
Cc1nnc(N/N=C/c2ccccc2O)n1N,-104*,?,?,26%
CCOC(=O)c1c(NC(=S)N2CCN(C)CC2)sc2c1CCN(C(=O)OCC)C2,-99*,?,-16%[46.1 µM],-19%
COc1cc2ncnc(Nc3cccc(Cl)c3)c2cc1OC,·,?,?,-12%
